This is a sample that favours compounds with a hit; in the whole collection about 3.4% have one here.
MITF inh = inhibitors of human MITF; O75030; AlphaScreen MITF homodimerization, bead proximity signal; inhibition, % at 2.6 µM; hit rate 0.91% among 650,000; AID 1259374; in the data active means inhibition above about 50%;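 further: 0% = vehicle wells with protein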
GPR151 ag = activators of human GPR151. hit rate 1% among 650,000. PathHunter beta-arrestin GPR151 cells, luminescence. AID 1508602. activation, % at 11.2 µM; in the data active means activation above about 4.9%;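 further: 0% = median of compound wells and 100% = cells with positive control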
Target sequence (Q8TDV0 whole entry, looked up): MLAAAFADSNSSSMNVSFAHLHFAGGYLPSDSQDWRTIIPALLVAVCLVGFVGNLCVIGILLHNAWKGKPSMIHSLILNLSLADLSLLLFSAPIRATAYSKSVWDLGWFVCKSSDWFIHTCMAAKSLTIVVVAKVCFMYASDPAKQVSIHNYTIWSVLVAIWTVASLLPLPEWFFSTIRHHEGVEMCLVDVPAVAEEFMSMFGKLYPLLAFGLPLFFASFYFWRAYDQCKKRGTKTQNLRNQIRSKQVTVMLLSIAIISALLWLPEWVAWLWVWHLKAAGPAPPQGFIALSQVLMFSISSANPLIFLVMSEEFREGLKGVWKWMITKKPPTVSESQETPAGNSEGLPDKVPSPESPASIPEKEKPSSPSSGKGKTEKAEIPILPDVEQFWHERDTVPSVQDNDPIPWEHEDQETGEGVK
TEAD-YAP inh = TEAD-YAP interaction inhibition. inhibition, % at 9.12 µM. AID 1259422. HEK-TIYL cells, TEAD-Gal4/YAP UAS-luciferase luminescence. hit rate 1.4% among 640,000; in the data active means inhibition above about 32%;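 further: 0% = median of test compound wells and 100% = reference inhibitor wells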
FBW7 act = activators of human E3 ligase FBW7; AlphaScreen FBW7–phospho-cyclin E peptide binding, activator screen; normalized activity (activation), % at 26.1 µM; AID 1259310; hit rate 0.13% among 650,000; Q969H0; in the data active means normalized activity above about 1.9%;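 further: purified mutant Fbw7 with reduced substrate affinity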
MITF confirm = confirmation of human MITF inhibitors; shares compounds with MITF inh; AlphaScreen MITF homodimerization, biotin/His-MITF beads; inhibition, % at 2.6 µM; hit rate 16% among 4,700;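 active means inhibition above a cutoff derived from the DMSO control wells, cut at about 28% in these data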;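 further: 0% = MITF dimer wells with DMSO only; inhibitors lower the bead chemiluminescence by keeping MITF from dimerizing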
AlphaScreen DR = optically interferes with AlphaScreen signal in dose response; IC50, µM; AlphaScreen optical interference counterscreen, cell-free; hit rate 6% among 480; shares compounds with MITF inh; call rule not given here
AlphaScreen intf2 = counter-screen: compounds optically interfering with AlphaScreen. AID 1259376. inhibition, % at 2.6 µM. hit rate 7.6% among 4,700. shares compounds with MITF inh. LysRS AlphaScreen counterscreen, signal interference, triplicate;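 active means inhibition above a cutoff derived from the DMSO control wells, cut at about 30% in these data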
Starred values were filed as active, the others as inactive; / = no result given.

SMILES	MITF inh	GPR151 ag	TEAD-YAP inh	FBW7 act	MITF confirm	AlphaScreen intf2	others
COc1ccc(C(=O)N2CCN(Cc3cccc4ccccc34)CC2)cc1	59.2*	3.4	7.4	-0.2	6.0	-4.2
Cc1ncc(CO)c(/C=N/NC(=S)Nc2cccc(Cl)c2)c1O	38.4	1.1	0.5	-0.6	/	/
COc1cc(CN2CCN(S(=O)(=O)c3ccc(C)cc3)CC2)cc(OC)c1OC	51.8*	-1.1	6.9	0.8	-0.6	11.9
Cc1ccc(S(=O)(=O)N2CCN(Cc3cccnc3)CC2)cc1	83.1*	0.0	-6.8	0.2	6.9	7.5
Cc1cc(C(C)(C)C)ccc1OCCOCCN1CCOCC1	73.0*	0.9	3.2	0.0	-11.9	10.9
COc1cc(NC(=O)C2CCCN2S(=O)(=O)c2cccc3cccnc23)cc(OC)c1 (configuration not stated)	13.5	-1.1	-22.1	0.1	/	/
COc1cc(OC)c(CN2CCCC(CO)C2)cc1Br (configuration not stated)	54.7*	0.3	4.6	0.2	1.3	6.3
O=C(Nc1cccnc1Cl)c1cc(-c2ccccc2O)no1	-12.8	-0.4	-77.4	0.0	/	/
CC1=CC(C)(C)N(C(=O)CNCCN2CCOCC2)c2cc(C)ccc21	58.8*	-0.2	5.0	0.2	8.9	23.2
COc1ccc(Nc2nc(C)cc(NCC3CCCO3)n2)cc1 (configuration not stated)	3.9	1.5	-0.5	-0.1	/	/
Cc1cc(C)nc(SCc2nnc(SCC(=O)Nc3nccs3)o2)n1	72.4*	-0.1	4.2	-0.4	77.0*	30.8*
Clc1ccc(-c2cnn3c(NCCc4ccccn4)ccnc23)cc1	12.7	0.9	-52.1	-0.2	/	/
O=C(c1ccccc1)c1ccc(C(=O)N(C2CCCCC2)C2CCCCC2)o1	3.9	-0.5	8.0	-0.2	/	/
COc1cc(/C=C2\NC(=O)N(Cc3ccc(Cl)cc3)C2=O)cc(OC)c1O	-11.8	-2.0	-6.2	-0.4	/	/
O=C1c2cccnc2C(=O)N1c1ccc(F)cc1	51.0*	0.8	3.1	-1.0	2.2	15.4
COc1ccc(CCNc2nc(-c3ccc(OC)cc3)ncc2C)cc1	-3.3	0.4	0.2	0.0	/	/
C1=CCC(CN2CCN(Cc3ccc4c(c3)OCO4)CC2)CC1 (configuration not stated)	66.0*	0.0	-2.4	0.6	6.6	19.2
O=S(=O)(C1CC1)N1CCN(c2ccc(-c3ccccn3)nn2)CC1	121.5*	-8.8	59.0*	-1.6	108.1*	100.4*
N#Cc1ccc(/C=C(\C(=O)C(=O)O)c2ccc3ccccc3n2)cc1	22.0	-4.1	-30.3	0.7	/	/
Cc1sc2ncn(CC(=O)NCC(=O)N3CCN(c4ccc(F)cc4)CC3)c(=O)c2c1C	68.2*	2.6	2.2	0.5	2.1	3.9
Cc1ccc(NC(=O)COc2ncnc3ccc(Br)cc23)cc1[N+](=O)[O-]	10.7	3.4	0.6	-0.1	/	/
Cn1c(-c2ccc(F)cc2)cnc1NCc1ccc(F)cc1	52.6*	-0.3	7.9	0.1	-3.0	0.0
CC(=O)CC(=O)NC(C)c1ccccc1 (configuration not stated)	2.7	2.2	13.3	0.0	/	/
CC(NC(=O)CNCc1ccccn1)c1ccccc1 (configuration not stated)	74.0*	0.1	4.2	-0.7	24.9	100.3*
CC(=O)N(Cc1ccccc1)C1=C(N2CCCCC2)C(=O)c2ccccc2C1=O	13.7	-0.9	-8.4	0.2	/	/
SMILES	MITF inh	GPR151 ag	TEAD-YAP inh	FBW7 act	MITF confirm	AlphaScreen intf2	others
Brc1ccc(CN2CCN(c3ccccn3)CC2)cc1	52.6*	-0.3	8.6	0.3	-2.0	2.7
Cc1ccc(C(=O)Cn2cncn2)cc1	1.9	1.9	4.5	-0.1	/	/
COCc1nc(Cn2cnc3cc(C)c(C)cc32)no1	-2.2	-0.3	-2.8	-0.1	/	/
O=C(CSc1nc2ccccc2s1)Nc1ccccc1[N+](=O)[O-]	9.4	0.0	-20.4	-0.5	/	/
Cc1cccc(NC(=S)N(Cc2ccccc2)Cc2cccs2)c1	10.8	1.4	-10.9	0.1	/	/
COc1ccc(C(CC(=O)O)NC(=O)c2cccc([N+](=O)[O-])c2)cc1OC (configuration not stated)	5.2	-0.7	15.5	0.2	/	/
Cc1cccc(N2CCN(C(=O)c3ccccc3)CC2)c1C	23.9	0.8	13.9	0.2	/	/
CCOc1ccc(CN(CCc2ccc3c(c2)OCO3)Cc2cccc3ccccc23)cc1	52.5*	-1.2	-2.4	0.5	-5.2	-8.7
O=C(c1nn2c(c1Cl)NC(c1ccc(Cl)cc1)CC2C(F)(F)F)N1CCN(Cc2ccccc2)CC1 (configuration not stated)	7.5	-0.3	6.3	0.0	/	/
O=C(COC(=O)c1cc(-c2ccccc2)nc2ccc(I)cc12)c1ccc(Br)cc1	0.1	4.0	2.0	0.1	/	/
O=S(=O)(CCN1CCCCC1)Oc1ccccc1	57.9*	-0.5	-7.2	0.3	7.2	18.5
CCN1CCN(CCCN(Cc2ccco2)C(=S)Nc2ccccc2C)CC1	7.2	-1.2	6.7	0.7	/	/
Cc1ccc(S(=O)(=O)N(CC(O)Cn2c3ccc(Cl)cc3c3cc(Cl)ccc32)c2ccc(F)cc2)cc1 (configuration not stated)	2.9	-0.3	-10.4	0.2	/	/
O=S(=O)(c1ccc(F)cc1)N1CCN(Cc2cccc(Br)c2)CC1	59.8*	0.3	7.1	0.1	5.6	6.1
Cc1ccc(Cl)cc1-n1c(=S)[nH]c2[nH]ncc2c1=O	5.2	-0.6	-9.6	-0.2	/	/
COCCNCCOc1cc(C)ccc1C(C)(C)C	51.0*	-1.2	10.3	0.2	-14.2	-6.9
COc1ccc(COCC(O)CNCCCN2CCOCC2)cc1OC (configuration not stated)	53.5*	-0.6	9.1	0.1	-6.6	-2.4
COc1ccc2c(O)c(-c3ccc4c(c3)OCCO4)c(=O)oc2c1	12.7	-2.9	-9.9	0.4	/	/
COCCCNC(=O)/C(C#N)=C/c1ccc(-c2ccc(C(=O)O)c(Cl)c2)o1	63.5*	1.7	2.3	-0.1	66.7*	-4.1	AlphaScreen DR=>6.48
COc1ccc(S(=O)(=O)NCc2cccnc2)c2ccccc12	9.9	-0.3	0.9	1.0	/	/
c1ccc(C2CCC(N3CCN(C4CCCCCC4)CC3)CC2)cc1 (configuration not stated)	62.9*	-0.8	-3.4	-0.2	1.8	14.6
O=C(O)c1cc(C(=O)O)cc(-c2ccc(/C=N\n3cnnc3)o2)c1	63.4*	-0.8	8.9	-0.2	38.1*	6.3	AlphaScreen DR=>6.48
Cc1nn(C)c(C)c1CCC(=O)N1CCN(c2ncccn2)CC1	71.9*	-0.8	-1.7	-0.1	9.2	13.9
O=C1c2cccnc2C(=O)N1c1ccccc1	70.1*	-0.4	-9.5	0.0	-15.5	17.9
O=C(CN1CCN(C/C=C/c2ccccc2)CC1)NCc1ccccc1	73.5*	0.0	10.3	-0.2	6.3	-10.6
O=C(Nc1nc(-c2csc(NC(=O)C3CC3)n2)cs1)C1CC1	-0.8	-0.8	7.0	-0.1	/	/
O=c1[nH]cccc1-c1ccc(Nc2nccc(-c3ccc4nc(C5CC5)[nH]c(=O)c4c3)n2)cc1	64.4*	-0.1	4.3	0.3	62.0*	-90.3	AlphaScreen DR=>6.48

Bioassay records from PubChem BioAssay.
